In ChEMBL document CHEMBL3988442, “University of Dundee, Small-Polar-MMV Screening Library” (2021):
The campaign covered roughly 69,000 compounds. About 950 (1.4%) showed an effect of 50% or more. The list comes from a sample in which strong results are over-represented; it also holds similar structures and randomly drawn compounds.

tested on: Mycobacterium tuberculosis; assay: Cornell M. t heat shock assay; type: functional, organism-based; design: dose or concentration left out as unconfirmed; note: in the data most compounds retested in dose-response had high values

Compared with CCCc1ccc(OC23CCCN(CC2)C3)c(OC)c1 (configuration not stated), COc1cc(C#N)ccc1OC12CCCN(CC1)C2 (configuration not stated) is lower in “Percent Effect” value: 85.22% for the first, -7.079% for the second.

Going from COc1cc(CN2CCCC2)ccc1OC12CCCN(CC1)C2 (configuration not stated) to O=C(c1ccc[nH]1)N1CCCn2c(CN3CCCCC3)nnc2C1, the “Percent Effect” value rises from -26.73% to 16.28%.

First: CS(=O)(=O)NC[C@H]1OC[C@@H]2CCN(CCc3ccccc3)C[C@@H]21.O=C(O)C(F)(F)F
Second: CN(C)CCO[C@@H]1CC[C@H]2[C@H]1OCCN2C(=O)COc1ccccc1.O=C(O)C(F)(F)F
The “Percent Effect” value of the first is lower: -13.26% for the first, 10.1% for the second.

Compared with CC(C)N(C)Cc1cncc2c1CCN(CC1CC1)C2.Cl.Cl.Cl, NC(=O)NC(=O)CN1CCN(CC2CC2)c2ccccc21 is higher in “Percent Effect” value: 9.593% for the first, 61.15% for the second.

Going from O=C(O)C(F)(F)F.O=C(O)[C@]12CCCN(C3CCOC3)C[C@H]1CN(c1nncs1)C2 (some centres not stated) to Cc1ccc(N2CCCC3(COCCN(c4ccccn4)C3)C2)nn1.O=C(O)C(F)(F)F (configuration not stated), the “Percent Effect” value falls from 32.9% to -19.77%.

First: COCCN1CCCn2c(nc(CNC(=O)COC)cc2=O)C1.O=C(O)C(F)(F)F
Second: CCN1CCN(C)C(=O)C12CCN(Cc1csc(C)n1)CC2.O=C(O)C(F)(F)F
The “Percent Effect” value of the first is higher: 37.74% for the first, 25.71% for the second.

Compared with COc1ccc(CN2C[C@H]3C[C@H](C(=O)Nc4cccnc4)[C@@H](C2)O3)cc1, COc1ccc(CN2C[C@@H]3OCCN(CC4CCCO4)[C@@H]3C2)cc1.O=C(O)C(F)(F)F.O=C(O)C(F)(F)F (some centres not stated) is lower in “Percent Effect” value: 4.187% for the first, 2.354% for the second.

Compared with CCOC(=O)c1c(NC(=O)CN2CCN(C(C)=O)CC2)sc(C)c1C, CCc1c(C)sc(NC(=O)CN2CCN(CC)CC2)c1C(=O)OC is higher in “Percent Effect” value: -7.801% for the first, 103.2% for the second.

First: CCc1c(C)sc(NC(=O)CN2CCOCC2)c1C(=O)OC
Second: COc1c(C2CCCN2CC(=O)Nc2nccs2)c(C)nn1C (configuration not stated)
The “Percent Effect” value of the first is higher: 24.22% for the first, 8.304% for the second.

Going from CC(=O)N1CCCC1c1cccc(Cc2ccccc2F)n1 (configuration not stated) to CN1CCCC1c1cccc(Cc2ccccc2F)n1 (configuration not stated), the “Percent Effect” value rises from -21.24% to 69.94%.

First: CN1CCCC1c1cccc(Cc2ccc(F)cc2)n1 (configuration not stated)
Second: Cl.O=C(c1cccc(F)c1)N1CCCC1c1ncc2c(n1)CCNC2 (configuration not stated)
The “Percent Effect” value of the first is higher: 24.93% for the first, -29.7% for the second.

First: Cc1cccc(CN2CCc3ncnc(C4CC4)c3CC2)n1.O=C(O)C(F)(F)F
Second: O=C(O)C(F)(F)F.O=C(O)C(F)(F)F.c1cncc(-c2ncnc3c2CCN(Cc2cccs2)CC3)c1
The “Percent Effect” value of the first is lower: -23.65% for the first, -18.81% for the second.

Compared with CC(C)Cc1cc(NC(=O)c2ccncc2)n(C)n1, CC(C)Cc1cc(NC(=O)c2ccccc2)n(C)n1 is higher in “Percent Effect” value: 18.34% for the first, 19.61% for the second.

Compared with CC(C)Cc1cc(NC(=O)c2ccccn2)n(C)n1, Cc1cnc(NC(=O)c2cccc(CN(C)Cc3ncccc3C)c2)s1 is lower in “Percent Effect” value: 64.59% for the first, 62.95% for the second.

Compared with CN(Cc1ccncc1)C1COC2(CCN(Cc3cccs3)CC2)C1.O=C(O)C(F)(F)F.O=C(O)C(F)(F)F.O=C(O)C(F)(F)F (configuration not stated), CN1CCN(C2COC3(CCN(Cc4ccc(F)cc4)CC3)C2)CC1.O=C(O)C(F)(F)F.O=C(O)C(F)(F)F.O=C(O)C(F)(F)F (configuration not stated) is lower in “Percent Effect” value: 10.37% for the first, -9.014% for the second.

First: CN(C)C(=O)CO[C@@H]1CC[C@H]2[C@H]1OCCN2c1ncc(F)cn1.O=C(O)C(F)(F)F
Second: CN(Cc1cccnc1)[C@@H]1CN(C(=O)CC2CC2)[C@@H]2CCCO[C@H]12.O=C(O)C(F)(F)F.O=C(O)C(F)(F)F
The “Percent Effect” value of the first is higher: 7.03% for the first, -21.3% for the second.

First: O[C@@H]1CN(c2cnc3ccccc3n2)CC[C@H]1c1ccc2c(c1)OCO2
Second: O[C@@H]1CN(c2nc3ccccc3o2)CC[C@H]1c1ccc2c(c1)OCO2
The “Percent Effect” value of the first is higher: 107.1% for the first, -10.34% for the second.

First: O[C@@H]1CN(c2nc3ccccc3s2)CC[C@H]1c1ccc2c(c1)OCO2
Second: Oc1cc(C2CCCN(Cc3cccs3)C2)nc(-c2ccccn2)n1 (configuration not stated)
The “Percent Effect” value of the first is lower: -12.43% for the first, 99.87% for the second.

Compared with O=C(O)C(F)(F)F.c1ccn(Cc2nnc3n2CCCN(Cc2ccoc2)C3)c1, O=C(O)C(F)(F)F.O=C(c1ccc[nH]1)N1CCCn2c(CNC3CCC3)nnc2C1 is higher in “Percent Effect” value: -15.36% for the first, 92.9% for the second.

Compared with O=C(C1CCC1)N1C[C@@H]2CN(Cc3ccncc3)C(=O)[C@@H]2C1.O=C(O)C(F)(F)F, O=C(O)C(F)(F)F.O=C1[C@H]2CN(Cc3nccs3)C[C@H]2CN1c1cncnc1 is lower in “Percent Effect” value: 6.384% for the first, -2.915% for the second.

Going from CN(C)CCCNCCC(c1ccccc1)C1CCOC(C)(C)C1.O=C(O)C(=O)O (configuration not stated) to Cc1nc[nH]c1CN(Cc1ccccc1F)C1CC(C)(C)NC(C)(C)C1.O=C(O)CC(O)(CC(=O)O)C(=O)O, the “Percent Effect” value falls from 21.84% to -2.69%.

First: CCNC(=O)NC(=O)CNC(C)(C)c1ccc2c(c1)OCCO2
Second: CCCNC(=O)NC(=O)CNC(C)(C)c1ccc2c(c1)OCCO2
The “Percent Effect” value of the first is lower: 11.57% for the first, 99.39% for the second.

Compared with CCCNC(=O)NC(=O)CNC(C)(C)c1ccc2c(c1)OCO2, CN(C)CCCNC(=O)c1ccc(N(C)S(C)(=O)=O)cc1Cl is higher in “Percent Effect” value: -10.73% for the first, 4.922% for the second.

Going from Cc1cc(C[C@@H]2COC[C@H]2NCc2ccc(C(C)C)cc2)on1.O=C(O)CC(O)(CC(=O)O)C(=O)O to CCn1cncc1CN(Cc1ccc(OC)cc1OC)CC1CCCO1.O=C(O)CC(O)(CC(=O)O)C(=O)O (configuration not stated), the “Percent Effect” value falls from 9.353% to -14.56%.

Compared with Cc1[nH]c2ccccc2c1CCNc1ncnc2c1CCNCC2, Cc1[nH]c2ccc(C#N)cc2c1CCNc1ncnc2c1CCNCC2 is higher in “Percent Effect” value: 1.152% for the first, 7.503% for the second.

Compared with Cc1[nH]c2ccc(Cl)cc2c1CCNc1ncnc2c1CCNC2, Cc1cnc(NC(=O)c2cccc(CN(C)Cc3snnc3C)c2)s1 is lower in “Percent Effect” value: 96.99% for the first, 9.507% for the second.

First: Cc1cc(C)nc(N2CCCC(C(=O)Nc3n[nH]c(C(C)C)n3)C2)n1 (configuration not stated)
Second: COc1c(C2CCCN2CC(=O)Nc2cc(C)no2)c(C)nn1C (configuration not stated)
The “Percent Effect” value of the first is higher: 13.11% for the first, 8.972% for the second.

Compared with O=C1CCCN1Cc1nnc2n1CCCN(C(=O)c1ccc[nH]1)C2, O=C(O)C(F)(F)F.O=C1C[C@H]2[C@H](CCN2Cc2ccccn2)N1CC1CC1 is lower in “Percent Effect” value: 27.49% for the first, -8.238% for the second.

Going from Cc1cnc(NC(=O)c2cccc(CN(C)Cc3ccno3)c2)s1 to Oc1cc(C2CCCCN2Cc2cccs2)nc(-c2ccccn2)n1 (configuration not stated), the “Percent Effect” value rises from 6.699% to 103.7%.

Going from NC(=O)NC(=O)CCN1CCN(CC2CC2)c2ccccc21 to CNC(=O)NC(=O)CN1CCN(CC2CC2)c2ccccc21, the “Percent Effect” value rises from -11.96% to 34.37%.

Going from CN(C)CCN1CCCC12CCN(C(=O)c1ccoc1)CC2.O=C(O)C(F)(F)F.O=C(O)C(F)(F)F to CN(C)C(=O)COCC1CN(Cc2ccoc2)Cc2ncn(C)c21.O=C(O)C(F)(F)F.O=C(O)C(F)(F)F (configuration not stated), the “Percent Effect” value falls from -7.317% to -26.5%.

First: O=C(CCN1CCCN(c2nccs2)CC1)NCC1CCCCC1
Second: NC(=O)NC(=O)CCN1CCCN(c2nccs2)CC1
The “Percent Effect” value of the first is lower: 0.6887% for the first, 91.9% for the second.

First: CNC(=O)NC(=O)CCN1CCN(c2nccs2)CC1
Second: NC(=O)NC(=O)CCN1CCN(c2nccs2)CC1
The “Percent Effect” value of the first is lower: 23.87% for the first, 101.5% for the second.

Going from O=C(CCN1CCCN(c2nccs2)CC1)Nc1ccccc1 to NC(=O)NC(=O)CN1CCN(c2nccs2)CC1, the “Percent Effect” value rises from -8.927% to -3.548%.

First: CC/N=c1\c(NC(=O)C(C)(C)C)c(O)oc2ccccc12
Second: CC(=O)N1Cc2ccnn2CC(C(=O)NCc2cccnc2)C1.O=C(O)C(F)(F)F (configuration not stated)
The “Percent Effect” value of the first is lower: -10.16% for the first, 37.04% for the second.

First: Oc1cc(C2CCCCN2Cc2ccsc2)nc(-c2ccncc2)n1 (configuration not stated)
Second: Oc1cc(C2CCCCN2Cc2cccs2)nc(-c2ccncc2)n1 (configuration not stated)
The “Percent Effect” value of the first is lower: -9.132% for the first, -5.43% for the second.

Going from Cn1ncc2ccc(C3CCCN(Cc4cccs4)C3)nc21 (configuration not stated) to Oc1cc(-c2nccs2)nc(C2CCN(Cc3cccs3)CC2)n1, the “Percent Effect” value rises from 13.99% to 15.4%.

Compared with COc1ccc(CN2CC[C@H]3[C@H]2CCN3C(=O)c2cnn(C)c2)cc1.O=C(O)C(F)(F)F, CNC(=O)[C@@H]1C[C@H]2CN(Cc3ccco3)C[C@H]2N1C.O=C(O)C(F)(F)F.O=C(O)C(F)(F)F is lower in “Percent Effect” value: 1.435% for the first, -19.75% for the second.

Compared with FC(F)(F)c1ccc2nc([C@H]3CCN(C4CCCCC4)C3)[nH]c2c1, FC(F)(F)c1ccc2nc([C@H]3CCN(C4CCC4)C3)[nH]c2c1 is lower in “Percent Effect” value: 60.59% for the first, 17.31% for the second.

First: FC(F)(F)c1ccc2nc([C@H]3CCN(C4CCOCC4)C3)[nH]c2c1
Second: Cl.O=C(NC1CCCC1)c1ccnc(C2CCNCC2)c1
The “Percent Effect” value of the first is higher: 5.789% for the first, -6.855% for the second.

Going from CC(=O)Nc1nc(CN2CCCC2Cn2cncn2)cs1 (configuration not stated) to CC(=O)Nc1nc(CN2CCCC2Cn2cccn2)cs1 (configuration not stated), the “Percent Effect” value rises from -13% to -5.465%.

Compared with COc1c(C2CCCN2CC(=O)Nc2nc(C)cs2)c(C)nn1C (configuration not stated), Cc1cnn(CC2CCCN2CC(=O)Nc2nc(C)cs2)c1 (configuration not stated) is higher in “Percent Effect” value: 75.33% for the first, 100.4% for the second.

Compared with CC(=O)Nc1nc(CN2CCCC2Cn2cc(C)cn2)cs1 (configuration not stated), Cc1cnn(CC2CCCN2CC(=O)Nc2nncs2)c1 (configuration not stated) is lower in “Percent Effect” value: 69.78% for the first, -6.011% for the second.

Going from Cc1cnn(CC2CCCN2CC(=O)Nc2cc(C)nn2C)c1 (configuration not stated) to Cc1cnn(CC2CCCN2CC(=O)Nc2nccs2)c1 (configuration not stated), the “Percent Effect” value rises from 19.4% to 102.3%.

Compared with O=C(CN1CCCC1Cn1cncn1)Nc1nccs1 (configuration not stated), Cc1cnn(CC2CCCN2CC(=O)NCc2ccccn2)c1 (configuration not stated) is lower in “Percent Effect” value: 4.576% for the first, -22.46% for the second.

Compared with Cc1ccc(C2(CN3CCN(Cc4cn(C)nc4C)CC3)CC2)cc1.Cl, Cc1nc2cc(-c3nccn3C)nn2c(N2CCC(O)CC2)c1C.Cl is lower in “Percent Effect” value: 5.814% for the first, 0.7953% for the second.
